Data: PubChem BioAssay AID602312 (The Scripps Research Institute Molecular Screening Center, 2012)
Activity calls are given as the source filed them.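 How the source made its calls: active means inhibition of at least 50% at 1 µM; inactive means inhibition below 50% at 1 µM.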

Molecular target: sn-1-specific diacylglycerol lipase ABHD11 (Mus musculus) (UniProt Q8K4F5)
Assay: mouse ABHD11 activity inhibitors in proteome – biochemical, competitive gel ABPP, set 2, selectivity assay for DAGLb inhibitor project, late-stage follow-up (AID 602312)

Chain of sn-1-specific diacylglycerol lipase ABHD11 (Mus musculus) (Q8K4F5 whole entry, looked up): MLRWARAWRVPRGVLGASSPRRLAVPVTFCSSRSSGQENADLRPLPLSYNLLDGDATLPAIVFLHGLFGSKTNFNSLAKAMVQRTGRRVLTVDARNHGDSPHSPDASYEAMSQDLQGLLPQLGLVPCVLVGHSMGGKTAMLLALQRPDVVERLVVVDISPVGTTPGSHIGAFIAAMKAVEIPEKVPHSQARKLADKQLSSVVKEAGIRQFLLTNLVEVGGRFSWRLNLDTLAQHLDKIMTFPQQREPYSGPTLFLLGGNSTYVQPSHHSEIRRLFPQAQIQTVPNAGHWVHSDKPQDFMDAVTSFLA

`COc1ccc(-c2ccc(-c3cn(C(=O)N4CCCCC4c4ccccc4)nn3)cc2)cc1` (stereo unspecified) was tested, and the outcome was “inactive”.
